Measurements published in PubChem BioAssay (NCATS).
Records with an inconclusive call do not appear. The source made the active and inactive calls. Unless noted, calls follow the shape of the dose curve; as a rule, active = well fitted curve in the direction sought with a large enough effect; inconclusive = small, poorly fitted or top-dose-only effect, or another doubt; inactive = no such curve, though single readings can be large; an effect the other way counts as inactive or inconclusive.

Columns and labels:
[1] = molecular target: Protein phosphatase 1D (Homo sapiens) (UniProt O15297); assay: RapidFire Mass Spectrometry qHTS Assay for Modulators of WT P53-Induced Phosphatase 1 (WIP1) (AID 1347424); also: series mostly up to about 63 µM
How it was run: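 RapidFire MS readout of dephosphorylated VEPPL-S-QETFS product, with 1 uM isotope-labelled peptide standard. Reaction: 10 nM WIP1, 2 uM phosphopeptide substrate, 5 min, room temperature, after 1 h compound preincubation; stopped with 0.5% formic acid.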

[2] = molecular target: Protein phosphatase 1D (Homo sapiens) (UniProt O15297); assay: Rhodamine-PBP qHTS Assay for Modulators of WT P53-Induced Phosphatase 1 (WIP1) (AID 1347425)
How it was run: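 Read-out: Rhodamine-PBP fluorescence (ex 525/em 598 nm) for released Pi, read each minute for 11 min after adding 10 uM VEPPL-pS-QETFS; signal taken as f1 minus pre-substrate f0. Enzyme 5 nM WIP1 with 1 hr room-temperature compound preincubation.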

[3] = Primary qHTS for inhibitors of SARS-S pseudo-typed particle cell entry (AID 1479145; calls by dose curve; also: nearly all actives have a fitted effect of over 45% in size)
[4] = Primary qHTS for Huh7 cytotoxicity: counterscreen for inhibitors of MERS-S pseudotyped particle cell entry (AID 1479147; calls by dose curve)
[5] = Primary qHTS for inhibitors of MERS-S pseudo-typed particle cell entry (AID 1479149; calls by dose curve; also: nearly all actives have a fitted effect of over 60% in size)
[6] = Primary qHTS for Vero E6 cytotoxicity: counterscreen for inhibitors of SARS-S pseudo-typed particle cell entry (AID 1479150; calls by dose curve)
[7] = Primary qHTS for inhibitors of La Crosse Virus (LACV) - induced cell death in SH-SY5Y cells (AID 1508616);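 also: top concentration of the series differs between compounds; higher means more rescue of cells from virus-induced death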
How it was run: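 Screening measures cell viability in LACV-infected SH-SY5Y cultures. Compound was added before virus (0.01 MOI), and ATP was detected by luminescence 6 days later.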

[8] = A High-Content qHTS Against Drug Library for the Identification of Small Molecules that Inhibit DYT1 Early Onset Primary Dystonia-Associated Cell Pathology (AID 1645839; calls by dose curve; also: series mostly up to about 46 µM)
How it was run: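 Cells were seeded and left for 24 h, then dosed with compound alongside tetracycline induction of mutant EGFP-TorsinA. They were incubated for 48 h, fixed in 4% paraformaldehyde, permeabilized and imaged for mislocalization (%pathology) and cell count.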

[9] = molecular target: Calcium and integrin-binding protein 1 (Homo sapiens) (UniProt Q99828); assay: Primary qHTS for Identification of Calcium Integrin Binding Protein 1 (CIB1) Competitor (AID 1508620);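 also: GST tagged CIB1 binding a fluorescein labelled alphaIIb integrin peptide tracer; top concentration of the series differs between compounds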
How it was run: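 Fluorescence polarization competition: GST-tagged CIB1 (1 uM final) preincubated with compound 15 min at room temperature, then FITC-labelled alphaIIb peptide (100 nM final) added. After 15 min at room temperature, polarization read at Ex 480/Em 540.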

[10] = Primary qHTS for small molecule stabilizers of the endoplasmic reticulum resident proteome: Secreted ER Calcium Modulated Protein (SERCaMP) assay (AID 1508630)
How it was run: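 The SH-SY5Y reporter protocol was run at 3 concentrations up to 38.3 uM (primary) or 11 concentrations (follow-up): 16 h compound, 100 nM thapsigargin for 4 h, then extracellular luciferase luminescence.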

[11] = qHTS to identify inhibitors of the type 1 interferon - major histocompatibility complex class I in skeletal muscle: primary screen against the NCATS Mechanism Interrogation Plate v5.0 (MIPE) Libary (AID 1347411); also: nearly all actives have a fitted effect of over 65% in size
How it was run: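 IFN-beta-driven (4 ng/ml) HLA-B-HiBit expression in CRISPR-tagged C25cl48 myoblasts; compounds 11-pt, 1:3, max 46 uM, 24 hr exposure; lytic NanoLuc complementation luminescence.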

[12] = qHTS for inhibitors of adenylyl cyclases using a fission yeast platform: a pilot screen against the NCATS LOPAC library (AID 1347410)
How it was run: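 Growth medium went into the plates first, then compounds were pinned (final up to 57 µM), then CHP2027 yeast were added. Plates were incubated overnight (18 h) at 30C in the dark, and GFP was measured by laser scanning cytometry.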

[13] = Validation qHTS assay for inhibitors of Activation Induced Cytidine Deaminase (AID): UDG Counterscreen signal (AID 1347427)
How it was run: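 Fluorescence at 560 nm excitation, 665 nm emission reports UDG signal after 250 mM NaOH (2x) addition and 30 min. Enzymes (AID 1 uM, UDG 2 U/mL, at 4/3x) preincubated 10 min with compound, then 4 h with 4x 250 nM DJC20/DJC23 substrate at room temperature.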

[14] = molecular target: Calcium and integrin-binding protein 1 (Homo sapiens) (UniProt Q99828); assay: Validation qHTS for Identification of Calcium Integrin Binding protein 1 (CIB1) Competitor (AID 1508618)
How it was run: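 CIB1-GST (1 uM final) in 5 mM HEPES pH 7.4, 125 mM NaCl, 5 mM CaCl2, 0.01% Tween20 was preincubated 15 min at room temperature with compound (up to 114 uM), then FITC-alphaIIb peptide (100 nM) added for 15 min; fluorescence polarization read.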

Measured: Potency

Sequence of Protein phosphatase 1D (Homo sapiens) (O15297 whole entry, looked up): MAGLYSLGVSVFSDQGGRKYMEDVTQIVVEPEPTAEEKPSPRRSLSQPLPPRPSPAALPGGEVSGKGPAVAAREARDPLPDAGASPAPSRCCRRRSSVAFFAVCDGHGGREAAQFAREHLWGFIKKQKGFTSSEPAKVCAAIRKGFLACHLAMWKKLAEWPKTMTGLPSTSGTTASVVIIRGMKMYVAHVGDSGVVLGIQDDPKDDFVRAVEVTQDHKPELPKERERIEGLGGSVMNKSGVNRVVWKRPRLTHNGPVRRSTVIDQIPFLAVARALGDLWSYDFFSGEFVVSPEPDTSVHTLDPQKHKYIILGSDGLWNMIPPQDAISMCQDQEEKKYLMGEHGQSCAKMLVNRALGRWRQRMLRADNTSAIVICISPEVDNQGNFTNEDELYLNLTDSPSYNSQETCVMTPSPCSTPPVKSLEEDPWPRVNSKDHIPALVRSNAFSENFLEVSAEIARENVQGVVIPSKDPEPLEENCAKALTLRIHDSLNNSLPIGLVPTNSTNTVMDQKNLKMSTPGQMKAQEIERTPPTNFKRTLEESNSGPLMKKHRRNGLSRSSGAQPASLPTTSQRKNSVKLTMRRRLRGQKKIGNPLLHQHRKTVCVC
Sequence of Calcium and integrin-binding protein 1 (Homo sapiens) (Q99828 whole entry, looked up): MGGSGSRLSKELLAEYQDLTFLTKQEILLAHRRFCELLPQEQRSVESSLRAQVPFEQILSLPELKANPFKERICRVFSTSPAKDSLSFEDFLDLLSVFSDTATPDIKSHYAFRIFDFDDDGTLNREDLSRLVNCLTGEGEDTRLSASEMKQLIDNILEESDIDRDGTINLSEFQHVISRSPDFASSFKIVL

Oc1ccc(Cl)cc1
inactive: [1] | [2] | [3] | [4] | [5] | [6] | [7] | [8]

C[C@@H]1CC2=CC(=O)CC[C@@H]2[C@H]2CC[C@@]3(C)[C@@H](CC[C@]3(C)O)[C@@H]21
inactive: [1] | [2] | [4] | [6] | [7] | [9] | [10]

CC(C)C[C@H](CN)CC(=O)O
inactive: [11] | [9]

C[C@]12CCC(=O)C=C1CC[C@@H]1[C@@H]2CC[C@]2(C)C(=O)CC[C@@H]12
not listed: [10] | [11] | [12] | [13] | [14]
inactive: all other assays above

CC(C)c1cccc(C(C)C)c1O
not listed: [1] | [8]
inactive: all other assays above

O=C1CN=C(c2ccccc2)c2cc([N+](=O)[O-])ccc2N1
inactive: [1] | [2] | [7] | [9]

O=P1(N(CCCl)CCCl)NCCCO1 (centres undefined)
not listed: [1] | [10]
inactive: all other assays above

CCC1(c2ccc(N)cc2)CCC(=O)NC1=O (centres undefined)
not listed: [1]
inactive: all other assays above

NCCc1ccc(O)cc1
inactive: [12] | [2] | [13] | [7] | [14] | [9] | [10] | [8]

CC(Cc1ccccc1)NCCn1cnc2c1c(=O)n(C)c(=O)n2C (centres undefined)
inactive: [1] | [2] | [7] | [9]
